From PubChem BioAssay AID1159580 (chemical genetic matrix, 2015)
The whole screen tested about 5,500 compounds, of which about 2,000 (36%) were called active. Roughly 18% stayed inconclusive and do not appear here. This is one part of the list. Unmarked numbers belong to inactive results. No stated cut-off is given here; in the data, active means normalized growth mostly below about 0.91 (no sharp cut-off); inconclusive means no clear call, values can overlap the other calls; inactive means mostly above about 0.92.

Test: chemical genetic growth profiling, strain panel (AID 1159580);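 further: tested at 20 µM; growth read once vehicle control cultures reached saturation at 30 °C; 1 = growth at the plate median or of vehicle wells; lower values mean less growth of the strain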
Conditions: S. cerevisiae deletion strains, growth OD

Cc1cc(=O)c2c(O)c3c(cc2o1)OCC(C)CC3 (centres undefined)
normalized growth (locus YBR021W, strain FUR4, active compounds read low): 0.993 | normalized growth (locus YBR229C, strain ROT2, active compounds read low): 0.981 | normalized growth (locus YCL029C, strain bik1, active compounds read low): 0.912 | normalized growth (locus YDL035C, strain GPR1, active compounds read low): 0.954 | normalized growth (locus YDL074C, strain BRE1, active compounds read low): 0.818 | normalized growth (locus YDL101C, strain DUN1, active compounds read low): 0.898 | normalized growth (locus YDL185W, strain tfp1, active compounds read low): 0.915 | normalized growth (locus YDL192W, strain arf1, active compounds read low): 0.848 (active) | normalized growth (locus YDR101C, strain arx1, active compounds read low): 0.896 (active) | normalized growth (locus YDR162C, strain NBP2, active compounds read low): 0.885 | normalized growth (locus YDR318W, strain mcm21, active compounds read low): 0.858 (active) | normalized growth (locus YDR388W, active compounds read low): 0.909 (active) | normalized growth (locus YDR502C, strain sam2, active compounds read low): 0.858 (active) | normalized growth (locus YER110C, active compounds read low): 0.893 (active) | normalized growth (locus YER155C, strain BEM2, active compounds read low): 0.849 (active) | normalized growth (locus YER167W, strain BCK2, active compounds read low): 0.961 | normalized growth (locus YGL078C, strain dbp3, active compounds read low): 0.936 | normalized growth (locus YGL086W, strain mad1, active compounds read low): 0.846 (active) | normalized growth (locus YGL248W, strain PDE1, active compounds read low): 0.881 (active) | normalized growth (locus YGR078C, strain PAC10, active compounds read low): 0.8 (active) | normalized growth (locus YGR135W, strain pre9, active compounds read low): 0.806 (active) | normalized growth (locus YGR252W, strain gcn5, active compounds read low): 0.689 (active) | normalized growth (locus YHR079C, strain IRE1 (second series), active compounds read low): 0.925 (active) | normalized growth (locus YHR094C, strain hxt1, active compounds read low): 0.926 | normalized growth (locus YHR129C, strain ARP1, active compounds read low): 0.926 | normalized growth (locus YHR200W, strain rpn10, active compounds read low): 0.868 (active) | normalized growth (locus YIL066C, strain RNR3, active compounds read low): 0.941 | normalized growth (locus YIL073C, strain SPO22, active compounds read low): 0.796 | normalized growth (locus YIL125W, strain kgd1, active compounds read low): 0.924 (active) | normalized growth (locus YIR030C, strain dcg1, active compounds read low): 0.912 (active) | normalized growth (locus YJL095W, strain BCK1, active compounds read low): 0.815 | normalized growth (locus YJL134W, strain LCB3, active compounds read low): 0.969 | normalized growth (locus YJL168C, strain set2, active compounds read low): 0.914 (active) | normalized growth (locus YJL187C, strain SWE1 (second series), active compounds read low): 0.908 | normalized growth (locus YJR043C, strain POL32, active compounds read low): 0.966 | normalized growth (locus YKL009W, strain mrt4, active compounds read low): 0.897 | normalized growth (locus YKL068W, active compounds read low): 0.921 (active) | normalized growth (locus YKL085W, strain MDH1 (second series), active compounds read low): 0.942 | normalized growth (locus YKL085W, strain MDH1, active compounds read low): 0.942 | normalized growth (locus YKR001C, strain vps1, active compounds read low): 0.797 (active) | normalized growth (locus YLR039C, strain RIC1, active compounds read low): 0.673 (active) | normalized growth (locus YLR058C, strain SHM2, active compounds read low): 0.926 | normalized growth (locus YLR102C, strain apc9, active compounds read low): 0.928 | normalized growth (locus YLR268W, strain sec22, active compounds read low): 0.914 | normalized growth (locus YLR371W, strain rom2, active compounds read low): 0.821 (active) | normalized growth (locus YLR418C, strain cdc73, active compounds read low): 0.591 (active) | normalized growth (locus YML016C, strain PPZ1, active compounds read low): 0.976 | normalized growth (locus YML032C, strain rad52, active compounds read low): 0.881 (active) | normalized growth (locus YML124C, strain tub3, active compounds read low): 0.91 (active) | normalized growth (locus YMR078C, strain ctf18, active compounds read low): 0.899 (active) | normalized growth (locus YMR223W, strain ubp8, active compounds read low): 0.879 (active) | normalized growth (locus YMR307W, strain GAS1, active compounds read low): 0.588 (active) | normalized growth (locus YNL067W, strain RPL9B, active compounds read low): 0.919 | normalized growth (locus YNL153C, strain GIM3, active compounds read low): 0.704 (active) | normalized growth (locus YNL233W, strain BNI4, active compounds read low): 0.826 (active) | normalized growth (locus YNL250W, strain rad50, active compounds read low): 0.902 | normalized growth (locus YNL271C, strain bni1, active compounds read low): 0.922 | normalized growth (locus YNL298W, strain CLA4, active compounds read low): 0.929 | normalized growth (locus YNL307C, strain MCK1, active compounds read low): 0.719 (active) | normalized growth (locus YNL322C, strain KRE1, active compounds read low): 0.923 (active) | normalized growth (locus YNR052C, strain pop2, active compounds read low): 0.932 | normalized growth (locus YOL012C, strain htz1): 1.02 | normalized growth (locus YOL147C, strain pex11, active compounds read low): 0.887 (active) | normalized growth (locus YOR061W, strain CKA2, active compounds read low): 0.98 | normalized growth (locus YOR069W, strain VPS5, active compounds read low): 0.96 | normalized growth (locus YOR136W, strain idh2, active compounds read low): 0.915 (active) | normalized growth (locus YOR144C, strain elg1, active compounds read low): 0.91 (active) | normalized growth (locus YOR184W, strain ser1, active compounds read low): 0.725 (active) | normalized growth (locus YOR316C, strain cot1, active compounds read low): 0.918 (active) | normalized growth (locus YPR119W, strain clb2, active compounds read low): 0.914 (active) | normalized growth (locus YPR141C, strain kar3, active compounds read low): 0.918 | normalized growth (locus YPR163C, strain tif3, active compounds read low): 0.855 (active) | normalized growth (locus YPR167C, strain met16, active compounds read low): 0.868 (active) | normalized growth (strain wtn01, active compounds read low): 0.897 (active)
